Experimental data from PubChem BioAssay (NCI).
About 79,000 compounds went through this panel and 15% of them were active in at least one assay; those are over-represented in the sample as a whole. A number with no mark means an inactive call. Activity calls are given as the source filed them. Cut-off read from the data, not from the text of the source: active = growth inhibition above about 70%; inactive = the rest.

Key:
[1] = NCI Yeast Anticancer Drug Screen. Data for the rad50 strain (AID 155);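 note: 0% = growth of vehicle-only cultures of the same strain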; conditions: S. cerevisiae rad50 strain growth inhibition, active compounds read high
Outline: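 DNA repair mutant yeast, compound exposure, growth read-out; inhibition is taken relative to vehicle.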

[2] = NCI Yeast Anticancer Drug Screen. Data for the mec2-1 strain (AID 157); conditions: S. cerevisiae mec2-1 strain, active compounds read high
Outline: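 Each compound was tested on mec2-1 yeast, a strain altered in DNA damage repair or cell cycle control. Growth inhibition is reported relative to vehicle.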

[3] = NCI Yeast Anticancer Drug Screen. Data for the sgs1 mgt1 strain (AID 161);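 note: 0% = growth of cultures given vehicle only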; conditions: S. cerevisiae sgs1 mgt1 strain, active compounds read high
Outline: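 Test agents were incubated with a DNA-repair-mutant yeast strain. Growth was then read and compared against vehicle-treated controls.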

[4] = NCI Yeast Anticancer Drug Screen. Data for the cln2 rad14 strain (AID 165);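 note: 0% = growth equal to vehicle treated cultures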; conditions: S. cerevisiae cln2 rad14 strain, active compounds read high
Outline: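 Test compounds were added to cln2 rad14 yeast cultures; inhibition of growth was then determined by comparison with vehicle treatment.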

[5] = NCI Yeast Anticancer Drug Screen. Data for the bub3 strain (AID 167); conditions: S. cerevisiae bub3 mutant strain, active compounds read high
Outline: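 In this screen, a yeast mutant lacking normal mitotic checkpoint function is challenged with compound. Relative growth versus vehicle gives the inhibition value.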

[6] = NCI Yeast Anticancer Drug Screen. Data for the mlh1 rad18 strain (AID 175); conditions: S. cerevisiae mlh1 rad18 strain growth inhibition, active compounds read high
Outline: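 Inhibition values reflect reduced growth of mutant yeast versus vehicle-treated controls following compound exposure; the mutations affect DNA damage repair.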

[7] = at 5.0 µM (retest, dose inferred, filed as 0.5)
[8] = at 50.0 µM (retest, dose inferred, filed as 5.0)

SMILES	growth inhibition [1, 7]	growth inhibition [1, 8]	growth inhibition ([1]; at 50.0 µM)	growth inhibition [2, 7]	growth inhibition [2, 8]	growth inhibition ([2]; at 50.0 µM)	growth inhibition [3, 7]	growth inhibition [3, 8]	growth inhibition ([3]; at 50.0 µM)	growth inhibition [4, 7]	growth inhibition [4, 8]	growth inhibition ([4]; at 50.0 µM)	growth inhibition [5, 7]	growth inhibition [5, 8]	growth inhibition ([5]; at 50.0 µM)	growth inhibition [6, 7]	growth inhibition [6, 8]	growth inhibition ([6]; at 50.0 µM)
Oc1c(Cl)cc(Cl)cc1C=Nc1cc(C(F)(F)F)ccc1Cl	76% (active)	100% (active)	91.8% (active)	50%	99% (active)	74.4% (active)	46%	100% (active)	91.7% (active)	8%	76% (active)	55.1%	5%	50%	77.4% (active)	50%	99% (active)	85.9% (active)
O=C(O)c1ccccc1-c1c2cc([N+](=O)[O-])c(=O)c(Br)c-2oc2c(Br)c(O)c([N+](=O)[O-])cc12	27%	91% (active)	77.5% (active)	29%	93% (active)	82.1% (active)	25%	66%	62%	34%	66%	88.5% (active)	32%	75% (active)	66.5%	42%	96% (active)	72.1% (active)
OCCN1c2ccccc2Sc2ccc(Cl)cc21	-1%	97% (active)	89.3% (active)	-18%	98% (active)	92% (active)	-14%	40%	90.8% (active)	30%	98% (active)	86.8% (active)	1%	97% (active)	91.3% (active)	12%	98% (active)	88.5% (active)
O=C(/C=C/c1ccc2c(c1)OCO2)c1ccc(O)cc1	-27%	-21%	61%	-13%	21%	44%	-27%	-31%	40.8%	-7%	-11%	65.2%	-32%	5%	61.5%	-33%	-17%	14.6%
O=C(CC1(O)C(=O)Nc2c(Cl)cc(Cl)cc21)c1ccc(Br)cc1Br (stereo not given)	55%	98% (active)	92.3% (active)	96% (active)	99% (active)	90.8% (active)	97% (active)	92% (active)	91.3% (active)	94% (active)	93% (active)	90.7% (active)	97% (active)	93% (active)	93.8% (active)	58%	98% (active)	92.2% (active)
COC(=O)[C@@H]1c2cc3c(c(O)c2[C@@H](OC)C[C@@]1(C)O)C(=O)c1c(O)cc2c(c1C3=O)OC1O[C@@]2(C)[C@H](O)[C@@H](N(C)C)[C@@H]1O	15%	98% (active)	64.2%	10%	95% (active)	94% (active)	9%	98% (active)	94% (active)	4%	97% (active)	87.5% (active)	5%	97% (active)	92.8% (active)	12%	97% (active)	92.4% (active)
NC(CSSCC(N)=NCCCCCSC12CC3CC(CC(C3)C1)C2)=NCCCCCSC12CC3CC(CC(C3)C1)C2	-2%	22%	99.2% (active)	1%	11%	99.6% (active)	1%	12%	99.5% (active)	3%	2%	98.8% (active)	5%	15%	98.7% (active)	0%	16%	99.3% (active)
CCOC(=O)c1c(SCC#N)n(-c2ccccc2)c(=S)n(-c2ccccc2)c1=O	12%	35%	80% (active)	-7%	39%	81.2% (active)	-8%	48%	75.3% (active)	-6%	77% (active)	78% (active)	1%	85% (active)	88.5% (active)	-11%	81% (active)	75.2% (active)
OC(c1ccccc1)(c1ccccc1)C(F)(Cl)Cl	1%	10%	52.2%	0%	58%	94.8% (active)	-4%	15%	64.4%	1%	17%	92.9% (active)	-14%	9%	98.5% (active)	-2%	37%	39.5%
N#CC(C#N)=C1C(Br)=CCc2ccccc21	100% (active)	99% (active)	99.2% (active)	100% (active)	100% (active)	99.3% (active)	100% (active)	99% (active)	99.2% (active)	100% (active)	99% (active)	97.5% (active)	100% (active)	99% (active)	99.2% (active)	100% (active)	99% (active)	99.2% (active)
